Measured values from PubChem BioAssay (NCI).
Compounds without any hit were thinned out: in the full panel of roughly 83,000, 20% have a hit.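 Percent growth is the endpoint: 0 to 100 indicates growth inhibition (40 means 60% inhibition), 0 means no net growth, and negative values indicate cell death.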 A number with no mark means an inactive call. Calls of active or inactive are those of the source. The calls were made as follows: active = growth percent below 10; inactive = the rest.

Test system: MDA-MB-468 breast
Experiment: NCI-60 one-dose screen, 48 h (100 = growth as untreated, 0 = no growth, -100 = all killed)
Details: 10 µM unless noted

Compared with CC(=O)c1ccc2c3c(n(C)c2c1)CCCC3, O=C(OC1CCCC1)c1ccccc1Cl is higher in growth: 77.9% for the first, 132% for the second.

Compared with CCN(CC)c1ccc2cc(C(Nc3ccc(Cl)cc3)c3nnnn3C(C)(C)C)c(=O)oc2c1 (stereo not given), COc1cc(Cn2ncc3ccc(NC(=O)c4cc5ccccc5oc4=N)cc32)cc(OC)c1OC is lower in growth: 109% for the first, 36.8% for the second.

Compared with Cc1cc(=O)oc2cc(OCc3nn4c(Nc5nc6ccccc6s5)c(-c5ccccc5)nc4s3)ccc12, CS(=O)(=O)c1nccc(-c2c(-c3cccc(OCCc4ccccc4)c3)nc3sccn23)n1 is lower in growth: 89.9% for the first, 20.2% for the second.

Compared with O=C(NC(Cc1ccccc1)C(=O)CCl)OCc1ccccc1 (stereo not given), N/N=C(\C(=N\N)c1ccccc1)c1ccccc1 is higher in growth: 79.8% for the first, 94% for the second.

Compared with COc1ccc(/C=C(/C2=NCCN2)n2ccc3ccccc32)cc1, COc1ccc(-c2cnc(-c3ccc(F)cc3)[nH]2)cc1 is higher in growth: 89.6% for the first, 90.3% for the second.

Going from N#CC1c2ccccc2C=CN1C(=O)CCCl (stereo not given) to OC(CSc1ccccc1)CN1CCN(c2ccc(Cl)cc2)CC1 (stereo not given), the growth rises from 24.2% to 86.7%.

Going from O=c1c2cc(F)ccc2sc2c(Nc3cccnc3)nc3ccccc3c12 to O=C1OC(c2nc3ccccc3s2)=C/C1=C\c1ccc(O)cc1, the growth rises from 76.4% to 114%.

First: CC(=O)OCC1OC(OCC2OC(OC(C)=O)C(OC(C)=O)C(OC(C)=O)C2OC(C)=O)C(OC(C)=O)C(OC(C)=O)C1OC(C)=O (stereo not given)
Second: O=C(C(=O)N1CCCCC1)c1ccc(OC2OC(CO)C(O)C(O)C2O)cc1 (stereo not given)
The growth of the first is lower: 81.3% for the first, 100% for the second.

Going from C=CCn1c(SCC(=O)Nc2ccc(C(=O)/C=C/c3cc(OC)c(OC)c(OC)c3)cc2)nnc1-c1cc(-c2ccc(OC)cc2)nc2ccccc12 to Cc1ccc2cccc(Oc3ccc(Nc4ncnc5onc(-c6ccccc6)c45)cc3)c2n1, the growth falls from 103% to 86.8%.

First: CCCCCCCCCCCCCCCCCC1=NCCCN1CCO
Second: CCOC(=O)C(CCC1=NC(C)(C)CC(C)O1)C(=O)OCC (stereo not given)
The growth of the first is higher: 110% for the first, 70.5% for the second.

Going from O=C(NCCN1CCOCC1)OCc1nc2nc(Cl)nc(N3CCOCC3)c2[nH]1 to Cc1ccc(NC(=O)c2ccc(CN3CCOCC3)c(C(F)(F)F)c2)cc1Oc1ccc(-c2[nH]nc3ncnc(N)c23)cc1, the growth rises from 10.1% to 96.8%.

Going from CCOC(=O)C1=CCC(n2cc(F)c(=O)[nH]c2=O)O1 (stereo not given) to CCOC(=O)C1=C(c2ccccc2)N=C2N(c3ccccc3)N=C(C(C)=O)N2C1c1ccc(F)cc1 (stereo not given), the growth falls from 134% to 93.2%.

Compared with COC(=O)c1ccc(C2Nc3ccc(S(=O)(=O)Nc4ccc(C)c(C)c4)cc3C3OCCC23)cc1 (stereo not given), COC(=O)c1ccc(C(=Nc2ccc(N(C)C(=O)CN3CCN(C)CC3)cc2)c2c(O)[nH]c3ccc(C(=O)OC)cc23)cc1 is higher in growth: 54.7% for the first, 62.5% for the second.

Compared with C/C(=C(/C)C1CC1CCN(C(=O)c1ccc([N+](=O)[O-])cc1)S(=O)(=O)c1ccc(C)cc1)C1CCCCC1 (stereo not given), O=C(NCN1C(=O)c2cccc3cccc(c23)C1=O)N1CCC(Cc2ccccc2)CC1 is higher in growth: 82.5% for the first, 101% for the second.

Compared with Nc1c(Cl)cc([N+](=O)[O-])cc1Br, Nc1nc2nnc(-c3ccccc3)c(-c3ccccc3)n2n1 is higher in growth: 92.3% for the first, 99.9% for the second.

First: C=C(C)[C@@H]1CC[C@]2(C(=O)NCCCO)CC[C@]3(C)[C@H](CC[C@@H]4[C@@]5(C)CCCNC(C)(C)[C@@H]5CC[C@]43C)[C@@H]12
Second: C(=N\Nc1nc(N/N=C/c2ccc3c(c2)OCO3)nc(N2CCCCC2)n1)/c1ccc2c(c1)OCO2
The growth of the first is lower: 72.3% for the first, 81.6% for the second.

CCOC(=O)c1sc(Nc2ncccn2)nc1-c1ccccn1 was tested, and the growth was 10.4%.

For C=C(CNCCc1ccc(O)cc1)[C@@H]1CC[C@]2(COC3CCCCO3)CC[C@]3(C)[C@H](CC[C@@H]4[C@@]5(C)CCC(N)C(C)(C)[C@@H]5CC[C@]43C)[C@@H]12 (stereo not given in full), the growth was -85.6% (active).
O=C(CNC(=O)c1cccc2ccccc12)Nc1ccccc1Oc1cccc(O)c1 was tested, and the growth was -3.16% [5 µM] (active).
For COc1cc(C(=O)OCCCCCCCCCCC[P+](c2ccccc2)(c2ccccc2)c2ccccc2)ccc1O, the growth was -27.7% (active).
CCC(=C(c1ccc(OCCN(C)C)cc1)c1ccc(OCCN(C)C)cc1)c1ccc(Cl)cc1 was tested, and the growth was -82.8% (active).
For COc1cc(-c2nc3occn3c2-c2ccnc(NCCCNS(=O)(=O)c3ccccc3)n2)ccc1F, the growth was 5.92% (active).
With COc1ccc(/C=C2\CN(C(=O)C(Cl)Cl)C/C(=C\c3ccc(OC)c(OC)c3)C2=O)cc1OC the growth was -14.2% (active).
For CCOC(=O)c1cccc(NC2=C(Cl)C(=O)c3nc(C)ccc3C2=O)c1, the growth was -33.4% (active).
